Assay results reported in PubChem BioAssay.
Active and inactive are the calls of the source.

Legend:
[1] = optical density shifts of acrAB sulA E. coli – strain DRC41, OD650, 48 h, E. coli filamentation inducer project, primary screen (AID 1152); details: higher = more signal, called active from +8 up or from −8 down;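 also: E. coli MC1000 strain DRC41 lacking acrAB efflux pump and sulA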
[2] = probe aLefty1 binding on compound microarray – biochemical, small-molecule microarray, 635/667 nm fluorescence, primary screen (AID 1153); details: higher = more signal;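 also: score merges spot fluorescence with signal-to-noise ratio from the scanned slide images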
[3] = plasmodial surface anion channel blockers, osmotic lysis – cell-based, P. falciparum Indochina, OD700, 1 h, primary screen (AID 1154); details: P. falciparum Indochina infected RBC osmotic lysis, higher = more signal, called active from +8 up or from −8 down
[4] = plasmodial surface anion channel blockers, osmotic lysis – cell-based, P. falciparum Indochina, OD700, 2 h, primary screen (AID 1155);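 also: lysis reports solute entry through the parasite surface anion channel PSAC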; details: P. falciparum Indochina infected erythrocytes, higher = more signal, called active from +8 up or from −8 down
[5] = changes in parasitized red cell lysis, either direction – P. falciparum Indochina, OD700, 3 h, PSAC antagonist project, primary screen (AID 1156); details: P. falciparum-infected erythrocytes, osmotic lysis, higher = more signal, called active from +8 up or from −8 down
[6] = plasmodial surface anion channel blockers, osmotic lysis – cell-based, P. falciparum Indochina, OD700, 18 h, primary screen (AID 1157); details: P. falciparum Indochina infected erythrocytes, osmotic lysis OD700, 18 h; higher = more signal, called active from +8 up or from −8 down
[7] = S6 kinase pathway phospho-S6 level changes – cell-based, A549, cytoblot, luminescence, serum-stimulated, primary screen (AID 1158); details: 5 h, higher = more signal;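 also: serum-stimulated A549 lung adenocarcinoma cells; signal is phosphorylated S6 detected by cytoblot immunostaining with HRP secondary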
[8] = biological target: NADPH oxidase 2 (Homo sapiens) (UniProt P04839); assay: compounds shifting NOX2 Amplex Red fluorescence – cell-based, HEK293-NOX2, PMA-stimulated, NOX inhibitor project, primary screen (AID 1159); details: 45 min, higher = more signal, called active from +8 up or from −8 down; also: test concentration not given here
Sequence of NADPH oxidase 2 (Homo sapiens) (P04839 whole entry, looked up): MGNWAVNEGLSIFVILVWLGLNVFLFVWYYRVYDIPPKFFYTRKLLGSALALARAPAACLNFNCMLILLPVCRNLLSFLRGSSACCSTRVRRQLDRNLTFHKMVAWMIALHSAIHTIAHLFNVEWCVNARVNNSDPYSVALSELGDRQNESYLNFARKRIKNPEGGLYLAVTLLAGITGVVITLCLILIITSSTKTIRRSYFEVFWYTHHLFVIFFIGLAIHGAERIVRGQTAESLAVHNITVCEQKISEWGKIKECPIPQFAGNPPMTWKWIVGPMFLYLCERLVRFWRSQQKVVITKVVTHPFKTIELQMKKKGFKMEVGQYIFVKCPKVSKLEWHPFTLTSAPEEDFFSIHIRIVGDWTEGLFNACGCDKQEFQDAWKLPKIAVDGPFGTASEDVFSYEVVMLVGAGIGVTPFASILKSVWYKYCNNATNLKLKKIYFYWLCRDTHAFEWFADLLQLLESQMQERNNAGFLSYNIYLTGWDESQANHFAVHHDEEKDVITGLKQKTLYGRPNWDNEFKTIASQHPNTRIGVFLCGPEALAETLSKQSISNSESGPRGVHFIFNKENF

[9] = biological target: NADPH oxidase 4 (Homo sapiens) (UniProt Q9NPH5); assay: compounds shifting NOX4 Amplex Red fluorescence – cell-based, HEK293-NOX4, tetracycline-induced, NOX inhibitor project, primary screen (AID 1160); details: HEK293-NOX4, Amplex Red H2O2 fluorescence, 45 min; higher = more signal, called active from +8 up or from −8 down
Sequence of NADPH oxidase 4 (Homo sapiens) (Q9NPH5 whole entry, looked up): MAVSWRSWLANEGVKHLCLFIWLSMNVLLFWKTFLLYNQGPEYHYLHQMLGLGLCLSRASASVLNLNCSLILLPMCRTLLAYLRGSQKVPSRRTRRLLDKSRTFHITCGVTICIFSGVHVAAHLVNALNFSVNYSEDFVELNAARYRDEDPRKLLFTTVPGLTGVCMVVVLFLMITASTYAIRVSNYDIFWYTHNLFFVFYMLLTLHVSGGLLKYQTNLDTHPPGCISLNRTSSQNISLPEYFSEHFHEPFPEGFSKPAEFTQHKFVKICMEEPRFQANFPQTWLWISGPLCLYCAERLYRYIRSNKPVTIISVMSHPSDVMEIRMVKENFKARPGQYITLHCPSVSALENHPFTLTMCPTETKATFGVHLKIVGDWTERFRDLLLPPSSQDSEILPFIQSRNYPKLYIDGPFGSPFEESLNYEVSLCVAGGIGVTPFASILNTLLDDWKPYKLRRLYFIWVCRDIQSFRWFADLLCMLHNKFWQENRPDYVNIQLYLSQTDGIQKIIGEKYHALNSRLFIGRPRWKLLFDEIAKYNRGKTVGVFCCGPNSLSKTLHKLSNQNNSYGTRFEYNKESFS

[10] = biological target: NADPH oxidase 5 (Homo sapiens) (UniProt Q96PH1); assay: compounds shifting NOX5 Amplex Red fluorescence – cell-based, HEK293-NOX5, NOX inhibitor project, primary screen (AID 1161); details: HEK293-NOX5, ionomycin, 45 min, higher = more signal
Sequence of NADPH oxidase 5 (Homo sapiens) (Q96PH1 whole entry, looked up): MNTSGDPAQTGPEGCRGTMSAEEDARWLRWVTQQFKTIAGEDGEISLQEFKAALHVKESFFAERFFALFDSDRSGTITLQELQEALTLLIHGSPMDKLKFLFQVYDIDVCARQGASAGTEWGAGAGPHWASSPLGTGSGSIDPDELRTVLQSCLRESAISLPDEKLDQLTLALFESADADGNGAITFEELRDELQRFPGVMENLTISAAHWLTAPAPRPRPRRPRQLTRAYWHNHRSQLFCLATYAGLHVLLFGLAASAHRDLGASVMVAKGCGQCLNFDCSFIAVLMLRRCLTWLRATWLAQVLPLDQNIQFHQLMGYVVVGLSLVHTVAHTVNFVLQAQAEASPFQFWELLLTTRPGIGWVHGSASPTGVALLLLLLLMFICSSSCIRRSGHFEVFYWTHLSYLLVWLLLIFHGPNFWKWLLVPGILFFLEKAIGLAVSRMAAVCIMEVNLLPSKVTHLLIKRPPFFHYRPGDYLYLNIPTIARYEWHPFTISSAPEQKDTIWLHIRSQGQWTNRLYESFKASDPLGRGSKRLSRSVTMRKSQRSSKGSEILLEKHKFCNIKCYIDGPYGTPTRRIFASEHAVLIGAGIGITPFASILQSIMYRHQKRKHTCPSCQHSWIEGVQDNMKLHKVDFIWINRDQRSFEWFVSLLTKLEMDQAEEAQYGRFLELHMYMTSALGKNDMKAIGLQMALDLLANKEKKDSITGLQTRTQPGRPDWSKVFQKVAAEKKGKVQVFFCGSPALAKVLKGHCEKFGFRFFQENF

SMILES	z-score [1]	composite z-score [2]	z-score [3]	z-score [4]	z-score [5]	z-score [6]	z-score [7]	z-score [8]	z-score [9]	z-score [10]
[N-]=[N+]=Nc1ccccc1[C@H]1OC(c2ccc(OCCCO)cc2)=N[C@@]1(Cc1ccccc1)C(=O)NCCN1CCOCC1	0.378 (inactive)	0.31	33.5 (active)	30.9 (active)	2.73 (inactive)	8.84 (active)	0.138	-1 (inactive)	0.585 (inactive)	1.57
C=CCNC(=O)[C@@H]1[C@H]2C(=O)O[C@H](c3ccccc3)[C@H](c3ccccc3)N2[C@H](c2ccccc2OCCO)[C@@]12C(=O)Nc1ccc(C#CCC(C(=O)OC)C(=O)OC)cc12	-0.79 (inactive)	0.666	4.93 (inactive)	1.81 (inactive)	0.622 (inactive)	1.36 (inactive)	-0.304	0.21 (inactive)	0.161 (inactive)	1.98
CC(C)c1ccc(NN2C(C(O)c3ccc(F)cc3)C=CC3C(=O)N(c4ccccc4)C(=O)C32)cc1 (stereo not given)	-0.601 (inactive)	0.498	3.82 (inactive)	1.76 (inactive)	0.0964 (inactive)	1.44 (inactive)	-1.05	-1.15 (inactive)	-2.78 (inactive)	-2.6
CCCC[C@@H](O)C1=C(COC)C[C@H]2C(=O)N(C)C(=O)[C@H]2[C@H]1CO	2.54 (inactive)	0.218	-0.179 (inactive)	-1.31 (inactive)	-1.12 (inactive)	-2.19 (inactive)	1.59	-0.342 (inactive)	0.564 (inactive)	0.819
COC(=O)C/C=C/C[C@]1(O)C(=O)N(C)c2ccccc21	2.8 (inactive)	-0.147	-0.526 (inactive)	-0.562 (inactive)	-0.679 (inactive)	-1.87 (inactive)	1.26	-0.563 (inactive)	0.4 (inactive)	0.882
O=C1CS(=O)(=O)C(c2cccc([N+](=O)[O-])c2)N1c1ccccc1 (stereo not given)	2.48 (inactive)	0.683	-0.625 (inactive)	-1.38 (inactive)	-0.903 (inactive)	-1.68 (inactive)	1.93	0.227 (inactive)	0.38 (inactive)	1.79
C=CC[C@@]1(C(=O)NCCCOC)N=C(c2ccc(OCCCO)cc2)O[C@@H]1c1ccccc1	1.3 (inactive)	0.611	21.7 (active)	7.55 (inactive)	1.32 (inactive)	0.406 (inactive)	1.54	-0.393 (inactive)	0.523 (inactive)	0.754
COC(=O)[C@@]1(Cc2ccc(F)cc2)[C@H]2c3cc(C(=O)N(C)C)n(Cc4ccc(OC(F)(F)F)cc4)c3C[C@H]2CN1C(=O)c1ccccc1	-1.4 (inactive)	0.651	-0.0341 (inactive)	0.673 (inactive)	-0.0751 (inactive)	0.692 (inactive)	-0.139	0.195 (inactive)	-0.44 (inactive)	0.205
CC[C@@H]1C=C(C(=O)O)[C@H](c2ccc(C#N)cc2)N1S(=O)(=O)c1ccc(C)cc1	-0.29 (inactive)	0.276	1.48 (inactive)	0.544 (inactive)	-0.158 (inactive)	0.192 (inactive)	-0.436	0.452 (inactive)	-0.156 (inactive)	-0.848
CCCCCC1=C2CNC(C)(C(=O)OC)C=C2C(C)C1=O (stereo not given)	-1.81 (inactive)	-0.0236	0.585 (inactive)	0.0544 (inactive)	0.777 (inactive)	0.373 (inactive)	-0.628	0.116 (inactive)	-2.6 (inactive)	-3.07
CCOC(=O)C[C@H]1[C@H](OC(=O)c2ccc(-c3ccccc3)cc2)[C@@H](NC(=O)CC(C)C)c2cc(OCCCO)ccc2N1C(=O)c1ccc2ccccc2n1	-0.0672 (inactive)	-0.274	2.19 (inactive)	0.0409 (inactive)	0.457 (inactive)	0.238 (inactive)	0.2	-1.89 (inactive)	0.452 (inactive)	-0.0775
COc1ccc([Si](C)(C)[C@@H]2[C@@H](CCO)O[C@]3(C(=O)N(Cc4cccc(NC(=O)[C@H](C)O)c4)c4ccccc43)[C@H]2C)cc1	-1.19 (inactive)	0.286	9.14 (active)	2.91 (inactive)	-1.04 (inactive)	1.35 (inactive)	-0.472	-0.881 (inactive)	0.436 (inactive)	-0.256
CCCC[C@@H]1C[C@H]1[C@@H](NC(=O)c1cccs1)c1ccccc1C(F)(F)F	-1.04 (inactive)	0.294	1.89 (inactive)	1.12 (inactive)	-0.37 (inactive)	0.544 (inactive)	-0.423	-1.39 (inactive)	-3.14 (inactive)	-0.173
CCOc1cc(C(O)C2C=CC3C(=O)NC(=O)C3N2Nc2ccc(Cl)cc2Cl)ccc1O (stereo not given)	-1.36 (inactive)	-0.101	0.588 (inactive)	0.0352 (inactive)	0.0675 (inactive)	1.1 (inactive)	-1.04	-1.26 (inactive)	-1.88 (inactive)	-2.05
CC1=C2[C@@H](CCc3ccccc3)OB(O)C[C@@H]2[C@@H]2C(=O)N(Cc3ccccc3)C(=O)[C@@H]2C1	-0.42 (inactive)	-0.301	11.8 (active)	1.28 (inactive)	-0.633 (inactive)	0.55 (inactive)	0.433	-0.0748 (inactive)	0.167 (inactive)	0.587
O=C1N(Cc2ccccc2)c2ccccc2C[C@]12N=C(c1ccc(OCCCO)cc1)O[C@@H]2c1ccccc1	-0.522 (inactive)	-0.0968	24.8 (active)	15.7 (active)	1.41 (inactive)	2.71 (inactive)	-0.027	-0.73 (inactive)	0.472 (inactive)	0.0935
[N-]=[N+]=NCc1ccccc1C[C@@]1(C(N)=O)N=C(c2ccc(OCCCO)cc2)O[C@@H]1c1ccccc1	-1.25 (inactive)	0.408	27.2 (active)	19.2 (active)	0.354 (inactive)	2.58 (inactive)	-0.494	-2.31 (inactive)	0.64 (inactive)	-0.235
C=CCC(OC(C)=O)[C@@H]1[C@@H](N(Cc2cc3ccccc3o2)C(=O)Cc2ccc(F)cc2)c2cc(OCCCO)ccc2N1C(=O)Cc1ccc2ccccc2c1 (stereo not given in full)	-1.06 (inactive)	0.051	1.23 (inactive)	0.62 (inactive)	-0.621 (inactive)	0.184 (inactive)	-0.213	0.682 (inactive)	0.88 (inactive)	1.86
CCCNC(=O)[C@@]1(Sc2ccc(C)cc2)CC(=O)N(C2Cc3ccccc3C2)[C@@H]1c1ccc(CO)cc1I	0.815 (inactive)	0.844	9.9 (active)	2.14 (inactive)	-0.377 (inactive)	0.695 (inactive)	-0.303	0.716 (inactive)	-0.892 (inactive)	0.67
CO[C@H]1O[C@H](CO)[C@@H](OC(=O)Nc2ccccc2)[C@H](OC(=O)c2cc3ccccc3[nH]2)[C@H]1OC(=O)c1cc2ccccc2[nH]1	0.541 (inactive)	0.214	0.909 (inactive)	-0.795 (inactive)	0.447 (inactive)	-0.758 (inactive)	1.27	-6.27 (inactive)	-0.405 (inactive)	-2.16
COCCCNC(=O)[C@@]1(Sc2ccc(C)cc2)CC(=O)N(C2Cc3ccccc3C2)[C@@H]1c1ccc(CO)cc1	0.625 (inactive)	0.0653	1.86 (inactive)	-0.562 (inactive)	1.03 (inactive)	-1.78 (inactive)	2.12	0.00261 (inactive)	-0.107 (inactive)	-1.76
CC1=C2[C@@H](CCc3ccccc3)OB(O)C[C@@H]2[C@@H]2C(=O)N(C)C(=O)[C@@H]2C1	-0.155 (inactive)	0.035	1.45 (inactive)	0.454 (inactive)	-0.249 (inactive)	0.255 (inactive)	-0.391	0.162 (inactive)	0.234 (inactive)	-0.54
COCCOC(=O)N1C(=O)[C@@]2(c3cc(C#CC4(O)CCCCCC4)ccc31)[C@H](C(=O)N1CCc3cc(OC)c(OC)cc3C1)[C@H]1C(=O)O[C@H](c3ccccc3)[C@H](c3ccccc3)N1[C@@H]2c1ccc(OCCO)cc1	-0.073 (inactive)	-0.469	7.39 (inactive)	2.64 (inactive)	1.41 (inactive)	1.64 (inactive)	0.272	1.6 (inactive)	0.614 (inactive)	1.74
O=C(O)[C@@H]1[C@@H]2C(=O)N(c3ccccc3)C(=O)[C@@H]2C[C@@H]1Sc1ccccc1	-1.52 (inactive)	-0.0573	0.919 (inactive)	0.544 (inactive)	0.0175 (inactive)	0.631 (inactive)	-0.381	0.312 (inactive)	-0.541 (inactive)	-0.295
